HPGD block: qHTS Assay for Inhibitors of HPGD (15-Hydroxyprostaglandin Dehydrogenase); 15-hydroxyprostaglandin dehydrogenase [NAD(+)] (Homo sapiens), P15428; purified HPGD, NADH fluorescence kinetic, PGE2 substrate; Potency, µM, for inactives: at the highest dose activity change, negative = inhibition, actives largely listed as inhibitors; 150,000 tested, 4.3% active; AID 894, 2007; active means well fitted inhibition curve with a large enough effect, not every such curve was filed as active; inconclusive means small, poorly fitted or top-dose-only effect, or another doubt; inactive means no such curve, though single readings can be large or run the other way; further: potency means the concentration at half of the fitted maximal effect
Target sequence (P15428 whole entry, looked up): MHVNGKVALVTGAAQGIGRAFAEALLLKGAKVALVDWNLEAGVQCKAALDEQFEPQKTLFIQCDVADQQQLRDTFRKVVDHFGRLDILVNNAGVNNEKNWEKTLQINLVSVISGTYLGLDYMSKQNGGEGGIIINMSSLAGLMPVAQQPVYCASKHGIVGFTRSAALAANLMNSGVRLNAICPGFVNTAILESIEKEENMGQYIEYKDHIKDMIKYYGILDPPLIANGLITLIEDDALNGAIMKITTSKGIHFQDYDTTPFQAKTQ
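20 nM HPGD preincubated 15 min at room temperature with compound in 50 mM Tris-HCl pH 8, 0.01% Tween 20. Started with 1 mM NAD+ and 30 uM prostaglandin E2; NADH fluorescence (360/450 nm) read 5 times over 30-s intervals, last minus first.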
IMPase cell inh: qHTS Assay for Identifying the Cell-Membrane Permeable IMPase Inhibitors | Inositol monophosphatase 1 (Rattus norvegicus), P97697 | inhibition (IP1 accumulation), % at 46.1 µM | AID 901, 2007 | CHO-M1 cells, IP1 accumulation, HTRF TR-FRET ratio | 120,000 tested, under 10 active; active means well fitted curve in the direction sought with a large enough effect in the signal ratio, not every such curve was filed as active; inconclusive means small, poorly fitted or top-dose-only effect, or a change in a side signal; inactive means no such curve, though single readings can be large or run the other way; the % refers to the signal ratio;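 further: cells stimulated with carbachol in lithium chloride buffer; plate controls were DMSO basal wells for no effect and reference inhibitor wells for full effect; higher means more IMPase inhibition seen as more IP1 and lower FRET ratio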
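Carbachol-driven Gq signalling in CHO-M1 cells (2000/well) generates IP1. Compounds that block IMPase raise IP1 and so reduce the FRET signal from Eu-anti-IP1 and d2-IP1 after a 10 min room-temperature lysis.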
PNC inhibitor: High Content Assay for Compounds that inhibit the Assembly of the Perinucleolar Compartment; PC3M PTB-GFP, PNC prevalence imaging, 16 h; hits give low values; activity change (PNC), negative = inhibition, % at 10 µM; 140,000 tested, 3.1% active;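 active means readout at or below -70, meaning at least 70% loss of cells showing the perinucleolar compartment, a nuclear body marking cancer cells; inconclusive means readout between -30 and a set limit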;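 further: plate controls were DMSO wells for no effect and camptothecin positive control wells for full effect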
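Read-out is percentage of cells bearing a perinucleolar compartment, from automated 20x imaging of fixed, Hoechst-stained PC3M PTB-GFP cells. Cells were seeded 4 h, then exposed 16 h to compound (23 nl of library stock) in duplicate plates.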
NPSR antag: qHTS Assay for Antagonists of the Neuropeptide S Receptor: cAMP Signal Transduction | Q6W5P4 | CHO-NPSR cells, cAMP TR-FRET, antagonist mode | Potency, µM (series often up to 38.3 µM), inactives show top-dose activity change, negative = inhibition, usual class: inhibitors | 220,000 tested, 1% active | AID 1461, 2008; further: potency means the concentration at half of the fitted maximal effect; nearly all actives have a fitted effect of over 50% in size
IMPase Li cell: qHTS Assay for Identifying the Cell-Membrane Permeable IMPase Inhibitors: Potentiation with Lithium; 210,000 tested, 0.35% active; AID 1457, 2008; Potency, µM (doses to about 59.4 µM), without a hit: at the highest dose activity, negative = IMPase inhibition, most hits filed as inhibitors; CHO-M1 cells, IP1 TR-FRET (IP-One), carbachol + lithium;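 further: IP1 builds up when IMPase is blocked and the TR-FRET signal falls; potency means the concentration at half of the fitted maximal effect; plate controls were basal vehicle for no effect and high inhibitor control for full effect; nearly all actives have a fitted effect of over 50% in size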
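CHO-M1, 2000 cells/well, 16–30 h culture; cpd + low Li+, 30 min 37C; lysis with d2-IP1/Eu-anti-IP1 Ab, 10 min RT; TR-FRET 665/620 ratio and 620 channel; AC50 via Hill.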
ALDH1A1 block: qHTS Assay for Inhibitors of Aldehyde Dehydrogenase 1 (ALDH1A1); Aldehyde dehydrogenase 1A1 (Homo sapiens), P00352; Purified ALDH1A1, NADH fluorescence, propionaldehyde substrate; Potency, µM (series often up to 75.3 µM), for inactives: at the top dose activity, negative = inhibition, most hits filed as inhibitors; 220,000 tested, 7.3% active; active means well fitted inhibition curve with a large enough effect, not every such curve was filed as active; inconclusive means small, poorly fitted or top-dose-only effect, or another doubt; inactive means no such curve, though single readings can be large or run the other way;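 further: potency means the concentration at half of the fitted maximal effect; plate controls were no enzyme wells and a reference inhibitor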
Target sequence (P00352 whole entry, looked up): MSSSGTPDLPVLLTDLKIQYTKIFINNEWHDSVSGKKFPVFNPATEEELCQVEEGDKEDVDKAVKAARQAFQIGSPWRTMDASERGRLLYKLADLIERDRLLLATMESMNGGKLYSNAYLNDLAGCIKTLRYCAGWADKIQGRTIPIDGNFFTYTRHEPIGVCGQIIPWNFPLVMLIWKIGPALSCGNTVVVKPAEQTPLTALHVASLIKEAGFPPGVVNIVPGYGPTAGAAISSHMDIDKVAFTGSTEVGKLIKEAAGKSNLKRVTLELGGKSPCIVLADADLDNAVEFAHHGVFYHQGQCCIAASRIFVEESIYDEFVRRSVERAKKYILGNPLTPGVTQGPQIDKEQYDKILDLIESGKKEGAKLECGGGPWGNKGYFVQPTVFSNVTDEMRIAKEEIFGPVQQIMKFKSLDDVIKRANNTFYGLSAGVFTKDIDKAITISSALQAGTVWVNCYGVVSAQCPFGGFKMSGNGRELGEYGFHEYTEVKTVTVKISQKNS
An asterisk follows results filed as active; ? = inconclusive; . = no result given; [ ] = dose if it differs, or a comment. An excerpt weighted towards active compounds, which were near 11% of everything screened. Unless noted, the call rests on the fitted dose curve; in most records, active means well fitted curve in the direction sought with a large enough effect; inconclusive means small, poorly fitted or top-dose-only effect, or another doubt; inactive means no such curve, though single readings can be large; an effect the other way counts as inactive or inconclusive. Unless noted, on the % scale 0 is the no-effect control and ±100 the full control effect.

SMILES	HPGD block	IMPase cell inh	PNC inhibitor	NPSR antag	IMPase Li cell	ALDH1A1 block
c1ccc(CNc2cc(-c3ccoc3)ncn2)cc1	.	.	.	.	13%	22µM*
CCC(=O)Nc1cc(OC)c(NC(=O)c2ccccc2)cc1OC	-7%	3	33	2%[46.1 µM]	18%[38.3 µM]	5%
COc1ccc(-c2c(C#N)sc(C(N)=O)c2-c2ccc(OC)cc2)cc1	.	.	.	?	.	2µM*
O=[N+]([O-])c1ccc(Cl)c(/C=N/N2CCN(c3ccccc3)CC2)c1	-24%	3	7	-15%[46.1 µM]	17%[38.3 µM]	-4%
COCCN1Cc2cc3cc(C)ccc3nc2SC1=Nc1ccc(OC)cc1	.	.	.	43%	17%	-15%
CCCCC(NC(C)=O)c1nc2ccccc2n1CCC (centres undefined)	0%	-7	?	9%	8%	-4%
Cc1cc(C=O)c(C)n1-c1ccc(N2CCCC2)c([N+](=O)[O-])c1	14µM*	7	-20	?	6%[38.3 µM]	0.45µM*
O=S(=O)(c1ccccc1)C(/C=N\O)/C=C/c1ccccc1 (centres undefined)	.	.	.	-1%	7%	11µM*
O=C(CSc1nnc(C2COc3ccccc3O2)o1)Nc1ccc(F)cc1Cl (centres undefined)	.	.	.	-3%	7%	10µM*
Nn1c(SCC(=O)Nc2ccc(F)cc2)nnc1-c1ccccn1	-11%	0	?	-4%[46.1 µM]	7%[38.3 µM]	?
Cn1c(=O)[nH]c(=O)c2c1nc(N1CCCCC1)n2C/C=N/NC(=O)c1cc(Br)ccc1O	.	.	.	9%	.	.
CCOC(=O)c1sc(N(Cc2ccccc2)C(=O)COC(=O)c2ccccc2O)nc1C	20µM*	.	-29	-1%	8%	-7%
CCN(CC)C(=O)Cn1nnc(-c2ccc(C)o2)n1	-11%	-1	-3	-21%[46.1 µM]	-1%[38.3 µM]	25µM*
CC1=C(C(=O)Nc2ccccn2)C(c2ccc(Br)cc2)n2ncnc2N1 (centres undefined)	-8%	?	11	-29%[46.1 µM]	-9%[38.3 µM]	?
COc1ccc(N=C2C(=O)N3CCCc4cccc2c43)cc1	-20%	.	37	0%	2%	0.035µM*
CN(C)/C=C(\C=O)c1c(Cl)cccc1Cl	.	.	.	11%	3%	-2%
O=C(O)c1ccccc1-c1ccccc1C(=O)Nc1cccc(Br)c1	.	.	.	-15%	.	8%
CCN(C(=O)c1cnc2scc(C)n2c1=O)c1ccccc1C	-6%	0	10	-3%[46.1 µM]	16%[38.3 µM]	2%
CNCCCOc1ccc(C)cc1OC	.	.	.	-22%	-1%	?
COc1ccc(C(=O)C2CCCN(C(=O)C3=CCCC3)C2)c(C)c1 (centres undefined)	.	.	.	-10%	6%	?
CCOC(=O)N1CCN(C(=O)COc2cc(=O)n(C)c3ccccc23)CC1	-2%	-9	14	-2%[46.1 µM]	12%[38.3 µM]	4%
O=C(N/N=C/c1ccc2c(c1)OCO2)/C(=C/c1ccc2c(c1)OCO2)NC(=O)c1ccccc1	?	6	?	-26%[46.1 µM]	-6%[38.3 µM]	6%
O=C(Nc1ccc(F)cc1)OCCN1CCN(Cc2ccccc2)CCC1=O	-11%	.	?	-8%	6%	3%
CCOc1cccc(C(=O)c2ccc(O)c(O)c2O)c1	16µM*	.	.	.	38%	1.6µM*
O=C(CSc1n[nH]c(-c2ccco2)n1)N1c2ccccc2Sc2ccccc21	13µM*	-1	?	-37%[46.1 µM]	-11%[38.3 µM]	7.9µM*
SMILES	HPGD block	IMPase cell inh	PNC inhibitor	NPSR antag	IMPase Li cell	ALDH1A1 block
O=C(CSc1nc2cc(S(=O)(=O)N3CCOCC3)ccc2o1)Nc1c(F)cccc1F	.	.	.	4%	-1%	4µM*
COc1cc(OC)cc(C(=O)NC2CCN(CC(=O)Nc3cccc4ccccc34)CC2)c1	-22%	?	6	-15%[46.1 µM]	-2%	3%
CCCN1C(=O)CSC1=Nc1ccccc1	.	.	.	-11%	-2%	-4%
C[C@@H]1CN(Cc2nc(-c3cccs3)no2)C[C@H](C)O1	.	.	.	-7%	-1%	-5%
CCC1CCCCN1S(=O)(=O)c1ccc(NC(=O)c2cccs2)cc1 (centres undefined)	-12%	19	-100*	4%[46.1 µM]	5%	15%
CCCc1nc2oc3c(NCCOCCO)ncnc3c2c2c1COC(C)(C)C2	?	-1	-111*	8%[46.1 µM]	-6%[38.3 µM]	?
CC(CCc1ccco1)NC(=O)Cn1ncc2c1-c1ccccc1OC2 (centres undefined)	-17%	3	-11	-21%[46.1 µM]	23%[38.3 µM]	18µM*
COC(=O)CCCCCCCCC(O)C[N+]1(C)CCOCC1 (centres undefined)	.	.	.	8%	.	.
Cc1c(C(=O)Nc2ccncc2)sc2nc(-c3ccc(F)cc3)cn12	?	?	?	?	-101%[38.3 µM]	6%
CCc1cc2ccccc2nc1SCC(=O)Nc1cc(C)on1	-28%	-10	14	-4%[46.1 µM]	10µM*	?
C[C@H](CN(C)C)C(=O)c1ccccc1C(=O)O	-10%	.	.	.	-3%	-2%[13.5 µM]
Cc1cc(C)c(-n2c(SCCS(=O)(=O)c3ccc(F)cc3)n[nH]c2=O)c(C)c1	.	.	.	-17%	.	14µM*
Cc1ccnc(SCCn2c(N3CCC(C)CC3)nc3c2c(=O)[nH]c(=O)n3C)n1	-6%	4	11	0%[46.1 µM]	3%[38.3 µM]	8%
COc1ccc2c(c1)C(=O)N(c1ccccc1)C(=O)C2	?	1	19	9%[46.1 µM]	10%[38.3 µM]	?
C[C@@]12CC[C@@H]3[C@H](CCC4=CC(=O)CC[C@]43C)[C@@H]1CC[C@@H]2C(=O)COS(=O)(=O)c1ccc(Br)cc1	-14%	.	.	.	-16%	3.5µM*
O=C(c1ccc2c(c1)OCO2)C1CCCN(C(=O)Nc2ccc(F)cc2F)C1 (centres undefined)	.	.	.	8%	4%	-3%
CCN(CC)CCC(=O)c1ccc(F)cc1	.	.	.	-20%	8%	1.1µM*
CCC(CC)C(=O)Oc1c(Sc2ccccc2[N+](=O)[O-])c(C)nn1C(C)(C)C	-25%	13	?	?	21%	2.2µM*
COCCCNS(=O)(=O)c1ccc2c(c1)OCCO2	-13%	0	3	11%[7.67 µM]	-1%[38.3 µM]	-13%

Source: PubChem
